# Measurements: PubChem BioAssay (NCI)
# Where “and” joins values, the source holds several entries; their conditions need not be identical. Equal values may be shown once. This is part of a sample that, as a whole, favours compounds with a hit. Of some 83,000 tested, about 20% had one in any assay.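 Results are percent growth after 48 hours of single-concentration exposure. 100 means growth as in untreated cells, lower positive values show inhibition; negative values down to -100 show cell death.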 Calls of active or inactive are those of the source. The calls were made as follows: active = growth percent below 10; inactive = the rest.
# Tested on: MDA-MB-468 breast
# Assay: NCI-60 one-dose screen, 48 h (100 = growth as untreated, 0 = no growth, -100 = all killed)
# Settings: 10 µM unless noted
row,SMILES,growth
1,C/C=C/CC(C)C(O)[C@H](NC(=O)[C@@H]1CCCN1C(=O)C(C)(C)NC(=O)CCCCCCC)C(=O)N[C@@](C)(CC)C(=O)N[C@@H](CCC(N)=O)C(=O)N[C@H](CCC(N)=O)C(=O)NC(C)(C)C(=O)NC(C)(C)C(=O)N[C@@H](CCC(N)=O)C(=O)N[C@H](CC(C)C)C(=O)N[C@H](CO)CC(C)C (stereo partly drawn),106% (inactive) and -55.5% (active)
2,COc1cc(CNCCc2ccc(Cl)cc2)cc(OC)c1O,43.5% (inactive)
3,C[C@@]12CC=C3c4nc(Nc5cccc(O)c5)sc4CC[C@]3(C)[C@H]1CC[C@]1(C)C(=O)CC[C@@H]21,32.2% (inactive)
4,CC[C@H](C)[C@H](NC(=O)[C@H]1CCCCN1C)C(=O)N(C)[C@H](C[C@@H](OC(C)=O)c1nc(C(=O)N[C@@H](Cc2ccccc2)C[C@H](C)C(=O)O)cs1)C(C)C,-6.41% (active)
5,C/C(CC(C)(C)N1CC1)=N\NC(=O)Nc1cccc2ccccc12,-2.46% (active)
6,O=C(Nc1ccc(S(=O)(=O)F)cc1)Oc1ccccc1,97.6% (inactive)
7,CC1(C)CC2(CC(C)(C)c3cc(O)c(O)cc32)c2cc(O)c(O)cc21,83.1% (inactive)
8,Oc1cccc2cccnc12,25% (inactive) and 96.3% (inactive) and 106% (inactive)
9,CC(C)=CC1C(C(=O)OCc2cccc(Oc3ccccc3)c2)C1(C)C (stereo not drawn),100% (inactive)
10,OCCNC(Cc1ccccc1)c1ccc2c(c1)OCO2 (stereo not drawn),97.7% (inactive)
11,C[C@]12CCC(=O)CC1CC[C@@H]1C2CC[C@@]2(C)C1CC[C@@H]2OC(=O)CC[Se][Se]CCC(=O)O[C@H]1CCC2[C@@H]3CCC4CC(=O)CC[C@]4(C)C3CC[C@@]21C (stereo partly drawn),77.5% (inactive)
12,N#CC(C#N)=C(C#N)C#N,102% (inactive)
13,O=[N+]([O-])/C=C/c1ccc([N+](=O)[O-])cc1,77.7% (inactive)
14,CC(=O)OC1CC2(O)C(CCC3(C)C(c4ccc(=O)oc4)CCC32O)C2(C)CCC(OC3OC(CO)C(O)C(O)C3O)C=C12 (stereo not drawn),-34.6% (active)
15,CC(=O)O[C@H](C[C@H](C(C)C)N(C)C(=O)[C@@H](NC(=O)[C@H]1CCCCN1C)C(C)C)c1nc(C(=O)NC2CCC(C(=O)O)CC2)cs1 (stereo partly drawn),29.6% (inactive)
16,O=c1cc[nH]c(=O)o1,105% (inactive)
17,O=C(CCl)Nc1ccc(Cl)cc1,18.6% (inactive)
18,CC1(C)N=C(N)N=C(N)N1c1ccc(OCCCCOc2ccc(S(=O)(=O)F)cc2)c(Cl)c1,-16.2% (active)
19,C[C@]12CC[C@H]3[C@@H](CCC4=CC(=O)CC[C@@H]43)[C@@H]1CC[C@@H]2OC(=O)N(CCCl)N=O,-22.1% (active)

row,SMILES,growth
1,CC1=C2[C@H]3OC(=O)[C@@H](C)[C@@H]3CC[C@@]2(C)C=CC1=O,93.4% (inactive)
2,Nc1c(Br)cc([N+](=O)[O-])cc1[N+](=O)[O-],95.5% (inactive)
3,COc1cccc2c1c(C(=O)c1ccco1)cn2Cc1ccc(F)cc1,103% (inactive)
4,CNC(=O)Oc1ccccc1,101% (inactive)
5,O=C([O][Hg][CH2]C1COCC([CH2][Hg][O]C(=O)c2ccccc2)O1)c1ccccc1 (stereo not drawn),22.7% (inactive)
6,O=C1NC(=O)C(Cc2ccccc2)(Cc2ccccc2)C(=O)N1,113% (inactive)
7,COc1ccn(C)c(=O)c1C#N,102% (inactive)
8,COc1cccc(C=NC(Cc2cnc[nH]2)C(=O)O)c1O (stereo not drawn),55.4% (inactive)
9,[Cl][Sn]([c]1ccccc1)([c]1ccccc1)[c]1ccccc1,-75% (active)
10,O=C(O)c1cc([N+](=O)[O-])cc([N+](=O)[O-])c1,103% (inactive)
11,CN(C)C(=O)Oc1ccccc1-c1ccccc1,99.7% (inactive)
12,CN1CCC(O)(c2ccc(F)cc2)C(C(=O)c2ccc(F)cc2)C1 (stereo not drawn),44.2% (inactive)
13,CC(C)(N)Cc1ccccc1,114% (inactive)
14,CC1=C[C@H]2O[C@@H]3C[C@H]4OC(=O)/C=C\C=C\[C@H]([C@@H](C)O)OCC[C@@H](C)[C@H](O)C(=O)OC[C@@]2(CC1)[C@]4(C)[C@]31CO1,-66.7% (active)
15,CC/C(Cc1ccccc1)=C(\c1ccc(OCCN2CCCC2)cc1)c1ccc(OC(=O)NCc2ccccc2)cc1,14.8% (inactive)
16,O=C1C(Cl)=C(N2CCOCC2)C(=O)c2ccccc21,-81% (active)
17,NC(N)=NC(N)=Nc1ccc(Cl)cc1,111% (inactive)
18,N#C[Se]CCN1C(=O)c2ccccc2C1=O,20.4% (inactive)
19,CC(=O)C1C(=O)N(C)C(=O)N(C)C1=O,104% (inactive)
